In paper PMC4336329 (PLoS ONE, 2015):
In all, about 310,000 compounds went through this assay and about 14,000 (4.5%) showed an effect of 50% or more. Effects have a minus sign here. For the sample, strong results were picked, then their nearest neighbours and some compounds at random.

The molecules below were run against human ether-à-go-go-related gene (hERG) potassium channel (human, UniProt Q12809) (assay: primary screen, population patch clamp on CHO cells stably expressing hERG; higher = less effect of the substance).
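Note: peak tail current of the secondary pulse compared with the same well before compound.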

Chain of human ether-à-go-go-related gene (hERG) potassium channel (Q12809 whole entry, looked up): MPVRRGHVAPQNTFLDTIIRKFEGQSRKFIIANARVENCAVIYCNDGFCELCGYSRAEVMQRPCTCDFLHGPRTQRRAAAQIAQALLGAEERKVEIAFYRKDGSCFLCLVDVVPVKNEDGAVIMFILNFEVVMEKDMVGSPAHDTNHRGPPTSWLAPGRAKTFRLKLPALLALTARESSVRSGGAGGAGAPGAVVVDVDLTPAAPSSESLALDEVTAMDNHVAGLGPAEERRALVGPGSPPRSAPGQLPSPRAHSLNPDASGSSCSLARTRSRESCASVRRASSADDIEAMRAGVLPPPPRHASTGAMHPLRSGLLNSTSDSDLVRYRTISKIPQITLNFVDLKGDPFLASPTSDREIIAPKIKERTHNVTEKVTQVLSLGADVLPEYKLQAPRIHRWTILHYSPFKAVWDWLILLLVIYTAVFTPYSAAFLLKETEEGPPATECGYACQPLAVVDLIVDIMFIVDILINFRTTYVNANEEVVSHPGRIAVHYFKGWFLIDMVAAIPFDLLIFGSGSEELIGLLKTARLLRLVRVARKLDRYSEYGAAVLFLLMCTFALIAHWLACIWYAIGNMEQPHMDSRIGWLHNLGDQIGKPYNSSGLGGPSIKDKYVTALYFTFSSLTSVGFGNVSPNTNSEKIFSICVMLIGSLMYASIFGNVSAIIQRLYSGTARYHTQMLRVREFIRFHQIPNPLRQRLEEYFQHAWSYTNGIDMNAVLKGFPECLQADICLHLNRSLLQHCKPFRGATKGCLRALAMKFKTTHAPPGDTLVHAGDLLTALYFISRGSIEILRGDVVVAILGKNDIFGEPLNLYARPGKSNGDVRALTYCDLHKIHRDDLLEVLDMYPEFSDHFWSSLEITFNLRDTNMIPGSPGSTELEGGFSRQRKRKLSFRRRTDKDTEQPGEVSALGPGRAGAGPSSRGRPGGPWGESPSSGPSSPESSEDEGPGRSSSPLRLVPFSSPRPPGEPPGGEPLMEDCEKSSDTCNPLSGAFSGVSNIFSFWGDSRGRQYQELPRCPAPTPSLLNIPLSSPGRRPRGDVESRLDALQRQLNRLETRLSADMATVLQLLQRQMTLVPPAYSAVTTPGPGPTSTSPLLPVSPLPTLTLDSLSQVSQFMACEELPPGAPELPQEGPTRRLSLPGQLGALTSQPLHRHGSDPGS

| SMILES | hERG current change (%, negative = inhibition) at 10uM [%] |
| --- | --- |
| CSc1ccc(CN2CCN(C(=O)c3ccc([N+](=O)[O-])cc3)CC2)cc1.O=C(O)C(=O)O | -77.2 |
| CC(=O)c1ccc(N2CCN(C(=O)c3nn(Cc4ccccc4)c(=O)c4ccccc34)CC2)cc1 | -75.1 |
| CCCn1c(SCC(=O)Nc2nc3c(s2)CCCC3)nc2c1c(=O)n(C)c(=O)n2C | -1.39 |
| CC1(c2ccccc2)NC(=O)N(CC(=O)Nc2ccccc2C(=O)N2CCCCC2)C1=O (stereo not drawn) | 19.7 |
| CCOc1cc(C2NN=C(c3ccc(C)cc3)S2)ccc1O (stereo not drawn) | 9.67 |
| O=S(=O)(c1ccc(Br)cc1)c1nc(-c2ccccc2)oc1N1CCOCC1 | -30.7 |
| CCCNC(=O)NCc1ccc(N2CCCC2=O)cc1 | 8.43 |
| O=C(CNc1ccccc1)Nc1ccc(F)cc1 | 3.4 |
| Cc1nc(-c2cccc(S(=O)(=O)N3CCCCCC3)c2)cs1 | -23.2 |
| CC1CCCCC1NC(=O)CSc1nc2ccccc2c(=O)n1Cc1ccco1 (stereo not drawn) | 13 |
| C=CCNc1cnn(-c2ccc(C)cc2)c(=O)c1Cl | -12.7 |
| Cc1ccc(S(=O)(=O)Nc2cc(C(=O)O)ccc2N2CCCCC2)cc1 | 9.4 |
| COCC(=O)NCCNc1nc2ccc(C)cc2cc1C | -24.9 |
| Cc1cc(Nc2c(C)cccc2C)n2nc(C)nc2n1 | 3.66 |
| O=C(Oc1ccc(-c2nc(-c3ccccn3)no2)cc1)c1ccccc1 | 7.73 |
| CC(=O)c1cccc(NC(=O)C(NC(C)C)c2ccccc2)c1 (stereo not drawn) | 10.5 |
| CCOC(=O)Cn1c(CN2CCN(C(=O)c3ccco3)CC2)nc2c1c(=O)n(C)c(=O)n2C | -13.3 |
| COc1ccc(N2CCN(C(=O)CSc3nc4c(c(=O)n(C)c(=O)n4C)n3C(C)C)CC2)cc1 | -50.2 |
| Cc1cccc(NC(=O)c2ccc3c(=O)n4c(nc3c2)CCCCC4)n1 | -67.2 |
| COc1cc(C2CC(=O)N3CN(Cc4ccco4)CSC3=C2C#N)ccc1OCc1ccccc1 (stereo not drawn) | 15.1 |
| CC(=O)c1c(COC(=O)c2cccc(C)c2)nc2ccccc2[n+]1[O-] | -1.95 |
| COC(=O)C1=C(C)OC(N)=C(C#N)C1c1cc(OC)c(OCC(N)=O)cc1Cl (stereo not drawn) | -10 |

| SMILES | hERG current change (%, negative = inhibition) at 10uM [%] |
| --- | --- |
| CN1Cc2cccc3c2C(Cc2ccccc2S3)C1.O=C(O)/C=C\C(=O)O (stereo not drawn) | -36.6 |
| COc1ccc(-c2cn[nH]c2-c2ccc(OC)cc2)cc1 | 8.51 |
| CCC(=NCCCN1CCOCC1)c1c(O)n(-c2ccccc2C)c(=O)[nH]c1=O | 8.28 |
| CCCN(C(=O)c1ccccc1Cc1ccccc1)C1CCS(=O)(=O)C1 (stereo not drawn) | -0.454 |
| Cc1cc(C)c(C(=O)N(C)C2CCCN(Cc3ccccc3F)C2)o1 (stereo not drawn) | -0.652 |
| CCC(C)NC(=O)CCc1nnc2ccc(N3CCC(C)CC3)nn12 (stereo not drawn) | 3.66 |
| c1ccc(-c2nc(N3CCCC3)nc3ccccc23)cc1 | 8.87 |
| O=C1CC(=Nc2ccccc2)NN1c1ccccc1 | 23.1 |
| CC(c1ccccc1)C1C(C#N)=C(N)OC2=C1C(=O)CC(C)(C)C2 (stereo not drawn) | -56.9 |
| COc1ccc(Cl)cc1NC(=O)CN(C)C(=O)c1ccc2n[nH]nc2c1 | -13.8 |
| O=C(NC1CCN(Cc2ccccc2)CC1)C1CCN(S(=O)(=O)c2cccc([N+](=O)[O-])c2)CC1 | -8.03 |
| CCOC(=O)CC(NC(=O)c1cc2cc(Cl)cc(Cl)c2oc1=O)c1cccc([N+](=O)[O-])c1 (stereo not drawn) | -66.8 |
| CCCc1ccc(-c2cc(C(=O)NN3CCOCC3)c3ccccc3n2)cc1 | -3.8 |
| CCn1cc(C(=O)Nc2ncccc2O)c(=O)c2cc(F)c(N3CCN(C(=O)c4ccco4)CC3)cc21 | 1.98 |
| CC(=O)Nc1ccc(S(=O)(=O)N[C@@H](C)C(=O)N2CCN(C/C=C/c3ccccc3)CC2)cc1 | -31.8 |
| OCCC1CN(Cc2ccc(-c3ccco3)cc2)CCN1Cc1ccsc1 (stereo not drawn) | -53.8 |
| COc1ccc(CC(C)N2CCN(Cc3ccccc3)CC2)c(OC)c1 (stereo not drawn) | -75.3 |
| O=C(NNc1ccccn1)c1ccccc1CC[N+](=O)[O-] | 13.3 |
| O=C(Nc1ccc(S(=O)(=O)N2CCN(c3ccccc3)CC2)cc1)c1cccs1 | 8.53 |
| COc1ccc(Cl)cc1C(=O)Nc1ccccc1N1CCN(C)CC1 | -79.3 |
| c1ccc2[nH]c(CSc3nnc(-c4ccncc4)o3)nc2c1 | -24.8 |
| O=C(c1ccccc1)c1cccn1CC(=O)N1CCN(c2ccccc2)CC1 | -9.33 |

| SMILES | hERG current change (%, negative = inhibition) at 10uM [%] |
| --- | --- |
| CCCn1c(-c2cccc(F)c2)nc2c1c(=O)[nH]c(=O)n2Cc1ccccc1 | 17.5 |
| Cc1cccn2c(=O)c3cc(C(=O)NCCc4ccccc4)sc3nc12 | -6.84 |
| COc1cc2c(c(OC)c1OC)C(=O)CC2 | 15.6 |
| Cc1nc2cc(C(F)(F)F)ccc2n1C1CCN(CC(=O)N2CCOCC2)CC1 | -44.4 |
| O=C(C(Cc1ccccc1)n1cccc1)N1CCCCC1 (stereo not drawn) | 2.03 |
| CC(=O)Nc1ccc2c(COC(=O)CC3Sc4ccccc4NC3=O)cc(=O)oc2c1 (stereo not drawn) | -9.75 |
| Fc1ccc2c(-c3cccc(C(F)(F)F)c3)c(-c3ccccc3)ncc2c1 | 14.1 |
| Brc1cc(Br)c2ncnc(N3CCCCC3)c2c1 | -11.8 |
| O=C(COC(=O)c1ccc(NS(=O)(=O)c2cccs2)cc1O)NC1CCCCC1 | 8.92 |
| COc1ccc(C(=O)CN(C(=O)c2ccc(Cl)cc2)N2C(=O)C3CCCCC3C2=O)cc1 (stereo not drawn) | -6.63 |
| Cc1cc(F)ccc1NC(=O)CCCN(C)S(=O)(=O)c1ccc(F)cc1 | -5.3 |
| CCN(C(=O)COc1ccccc1)c1nnc(-c2cccnc2)s1 | 8.69 |
| CCN(CC)CCCNC(=O)c1cn(-c2cccc(OC)c2)c(=O)c2ccccc12 | -68.5 |
| COc1cccc(-c2ccc(NC(=O)C3CCCN(Cc4cnn(C)c4C)C3)cc2)c1 (stereo not drawn) | 0.939 |
| COc1ccc(CC(=O)NC2CCCCCC2)c(OC)c1 | -3.09 |
| COc1cc(CCCN[C@H](CN)Cc2ccccc2)cc(OC)c1OC | -4.22 |
| CCCC(=O)N(CCN1CCOCC1)c1nc2c(C)cccc2s1.Cl | -7.14 |
| Cc1ccc(S(=O)(=O)Nc2ccccc2C(=O)N2CCN(C)CC2)cc1 | -3.2 |
| O=C(c1cccc(N2C(=O)c3ccccc3C2=O)c1)N1CCCC(C(F)(F)F)C1 (stereo not drawn) | -53.9 |
| COc1ccc(-c2nc(NC(=O)CCNC(=O)c3ccco3)sc2C)cc1 | -11.1 |
| O=C(O)C(O)C(O)C(=O)O.O=C(c1ccc(F)cc1)C1CCN(CCn2c(=O)[nH]c3ccccc3c2=O)CC1 | -51.8 |
| COc1ccc(CN2CCN(C(=O)c3cccs3)CC2)c(OC)c1OC | -6.53 |

| SMILES | hERG current change (%, negative = inhibition) at 10uM [%] |
| --- | --- |
| O=C1N(Cc2cccnc2)C[C@@H]2C[C@@H](c3ccccc3C(F)(F)F)N3CCC[C@@]123 | -11.2 |
| CCCC(c1nnnn1Cc1ccc(OC)cc1)N1CCN(c2ccccc2OC)CC1 (stereo not drawn) | -8.59 |
| Cc1ccc(SCCc2cc[n+](CC(=O)c3ccccc3)cc2)cc1 | -70.5 |
| N#Cc1nc(-c2ccco2)oc1NCCc1ccccc1 | -5.59 |
| CCOC(=O)N1CCN(c2c(N3CCN(c4ccc(F)cc4)CC3)c(=O)c2=O)CC1 | -73.4 |
| O=C(COC(=O)CCNS(=O)(=O)c1ccccc1)Nc1ccc(OC(F)F)cc1 | -60.3 |
| COc1ccc(NC(=O)CN2CCN(c3ccccn3)CC2)cc1Cl | -17.4 |
| Nc1ccc(-c2cc(N)n(-c3ccccc3)n2)cc1 | 0.669 |
| O=C(c1ccco1)N1CCN(Cc2csc(-c3ccccc3Cl)n2)CC1 | -64.9 |
| CC(NC(=O)c1ccccc1C(=O)O)c1ccc(-n2ccnc2)cc1 (stereo not drawn) | 16 |
| O=C(COC(=O)Cc1cccs1)Nc1cccc(S(=O)(=O)N2CCOCC2)c1 | 0.0981 |
| COc1ccc2oc(=O)c(C(=O)N3CCc4ccccc43)cc2c1 | 15.8 |
| COc1ccc(-c2nc(CS(=O)CC(=O)NCCN3CCCCC3C)c(C)o2)cc1OC (stereo not drawn) | 16.8 |
| CCN(CC)c1ccc(S(=O)(=O)N(CC)CC)cc1NC(=O)c1cccnc1 | -72.5 |
| O=C(NC(=S)NC1CCS(=O)(=O)C1)c1ccccc1 (stereo not drawn) | 14.6 |
| Cc1ccc(S(=O)(=O)NC2(C(F)(F)F)NC(=O)N(c3ccc(F)cc3)C2=O)cc1 (stereo not drawn) | 9.68 |
| COc1ccccc1C(=O)OCn1nnc2ccccc2c1=O | -1.17 |
| COc1ccc(N/C=C(\C(C)=O)c2ccc(OC)c(OC)c2)cc1OC | 18.2 |
| CC(=O)OCC[C@H](NS(=O)(=O)OCC(Cl)(Cl)Cl)c1ccccc1 | 1.61 |
| CCNC(=O)/C(C#N)=C/c1c(N2CCOCC2)nc2ccccn2c1=O | -4.68 |
| CN(c1cccc(Cl)c1)S(=O)(=O)c1cccc(C(=O)NN2CCOCC2)c1 | -14.1 |
